According to PubChem BioAssay:
Activity calls are given as the source filed them.

Key:
[1] = E. coli DRC41 culture turbidity changes, primary screen, E. coli filamentation inducer project, strain DRC41, OD650, 48 h (AID 1152);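 also: E. coli MC1000 strain DRC41 lacking acrAB efflux pump and sulA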; details: E. coli DRC41 (acrAB sulA), higher = more signal, called active from +8 up or from −8 down
[2] = small-molecule binders of probe aLefty1, primary screen, biochemical, small-molecule microarray, 635/667 nm fluorescence (AID 1153); details: higher = more signal;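 also: score merges spot fluorescence with signal-to-noise ratio from the scanned slide images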
[3] = PSAC antagonists in infected red cells, primary screen, cell-based, P. falciparum Indochina, OD700, 1 h (AID 1154); details: P. falciparum Indochina infected RBC osmotic lysis, higher = more signal, called active from +8 up or from −8 down
[4] = PSAC antagonists in infected red cells, primary screen, cell-based, P. falciparum Indochina, OD700, 2 h (AID 1155);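 also: lysis reports solute entry through the parasite surface anion channel PSAC; channel blockers reduce lysis of infected cells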; details: P. falciparum Indochina infected erythrocytes, osmotic lysis OD700; higher = more signal, called active from +8 up or from −8 down
[5] = osmotic lysis modulators in infected erythrocytes, primary screen, PSAC antagonist project, cell-based, P. falciparum Indochina, OD700, 3 h (AID 1156); details: higher = more signal, called active from +8 up or from −8 down
[6] = PSAC antagonists in infected red cells, primary screen, cell-based, P. falciparum Indochina, OD700, 18 h (AID 1157); details: P. falciparum Indochina infected erythrocytes, osmotic lysis OD700, 18 h; higher = more signal, called active from +8 up or from −8 down
[7] = modulators of S6 phosphorylation in cells, primary screen, cell-based, A549, cytoblot, luminescence, serum-stimulated (AID 1158); details: A549 phospho-S6 cytoblot, 5 h, higher = more signal;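 also: serum-stimulated A549 lung adenocarcinoma cells; signal is phosphorylated S6 detected by cytoblot immunostaining with HRP secondary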
[8] = biological target: NADPH oxidase 2 (Homo sapiens) (UniProt P04839); experiment: NOX2-dependent H2O2 signal modulators, primary screen, NOX inhibitor project, cell-based, HEK293-NOX2, PMA-stimulated, Amplex Red fluorescence (AID 1159); details: 45 min, higher = more signal, called active from +8 up or from −8 down; also: test concentration not given here
[9] = biological target: NADPH oxidase 4 (Homo sapiens) (UniProt Q9NPH5); experiment: NOX4-dependent H2O2 signal modulators, primary screen, NOX inhibitor project, cell-based, HEK293-NOX4, tetracycline-induced, Amplex Red fluorescence (AID 1160); details: 45 min, higher = more signal, called active from +8 up or from −8 down
[10] = biological target: NADPH oxidase 5 (Homo sapiens) (UniProt Q96PH1); experiment: NOX5-dependent H2O2 signal modulators, primary screen, NOX inhibitor project, cell-based, HEK293-NOX5, Amplex Red fluorescence (AID 1161); details: HEK293-NOX5, ionomycin, 45 min, higher = more signal
[11] = A549 cell viability effects, profiling panel, calcein-AM fluorescence, 48 h, basal (AID 1162); details: higher = more signal; also: test concentration not given here
[12] = adipocyte viability effects, profiling panel, cell-based, 3T3-L1 adipocytes, calcein-AM fluorescence, 48 h, basal (AID 1163); details: 3T3-L1 adipocytes viability, higher = more signal; also: test concentration not given here
[13] = HepG2 cell viability effects, profiling panel, calcein-AM fluorescence, 48 h, basal (AID 1164); details: higher = more signal; also: test concentration not given here
[14] = MM1S cell viability effects, profiling panel, calcein-AM fluorescence, 48 h, basal (AID 1165); details: higher = more signal;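 also: viability of MM1S multiple myeloma cells under basal unstimulated conditions; test concentration not given here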
[15] = basal RPMI8226 viability, no added stimulus, profiling panel, cell-based, calcein-AM fluorescence, 48 h, PK04 Diversity Set (AID 1166); details: RPMI8226 myeloma viability, higher = more signal;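 also: cells grown under basal conditions without added stimulus; test concentration not given here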
[16] = basal HepG2 mitochondrial membrane potential changes, profiling panel, cell-based, JC-1 fluorescence, 24 h, 100 nL compound (AID 1167); details: higher = more signal; also: test concentration not given here
[17] = basal 3T3-L1 adipocyte mitochondrial potential changes, profiling panel, cell-based, JC-1 fluorescence, 3T3-L1 adipocytes, 24 h, 100 nL compound (AID 1168); details: JC-1 mitochondrial fluorescence, higher = more signal, called active from +8 up or from −8 down; also: test concentration not given here
[18] = basal RPMI8226 mitochondrial membrane potential changes, profiling panel, cell-based, JC-1 fluorescence, 24 h, 100 nL compound (AID 1169); details: RPMI8226 myeloma, JC-1 mitochondrial potential fluorescence, higher = more signal; also: test concentration not given here
[19] = basal MM1S mitochondrial membrane potential changes, profiling panel, cell-based, JC-1 fluorescence, 24 h, 100 nL compound (AID 1170); details: higher = more signal; also: test concentration not given here
[20] = A549 lung cancer cell viability effects, profiling panel, resazurin fluorescence, 24 h, PK04 Diversity Set (AID 1171); details: higher = more signal, called active from +8 up or from −8 down; also: test concentration not given here

Sequence of NADPH oxidase 2 (Homo sapiens) (P04839 whole entry, looked up): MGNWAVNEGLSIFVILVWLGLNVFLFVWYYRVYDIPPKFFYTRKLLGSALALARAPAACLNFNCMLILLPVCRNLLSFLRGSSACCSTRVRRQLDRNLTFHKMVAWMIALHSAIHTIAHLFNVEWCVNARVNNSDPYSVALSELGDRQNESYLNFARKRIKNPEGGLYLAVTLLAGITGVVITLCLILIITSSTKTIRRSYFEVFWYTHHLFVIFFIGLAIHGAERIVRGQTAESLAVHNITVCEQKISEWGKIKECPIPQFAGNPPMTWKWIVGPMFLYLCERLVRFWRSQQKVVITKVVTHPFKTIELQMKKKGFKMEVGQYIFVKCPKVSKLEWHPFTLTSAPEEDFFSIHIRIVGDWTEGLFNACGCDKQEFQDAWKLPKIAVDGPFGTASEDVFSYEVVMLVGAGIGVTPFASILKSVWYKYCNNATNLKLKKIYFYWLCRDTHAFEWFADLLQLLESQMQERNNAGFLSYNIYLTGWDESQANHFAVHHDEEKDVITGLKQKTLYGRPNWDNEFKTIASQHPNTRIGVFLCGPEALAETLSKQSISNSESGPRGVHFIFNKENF
Sequence of NADPH oxidase 5 (Homo sapiens) (Q96PH1 whole entry, looked up): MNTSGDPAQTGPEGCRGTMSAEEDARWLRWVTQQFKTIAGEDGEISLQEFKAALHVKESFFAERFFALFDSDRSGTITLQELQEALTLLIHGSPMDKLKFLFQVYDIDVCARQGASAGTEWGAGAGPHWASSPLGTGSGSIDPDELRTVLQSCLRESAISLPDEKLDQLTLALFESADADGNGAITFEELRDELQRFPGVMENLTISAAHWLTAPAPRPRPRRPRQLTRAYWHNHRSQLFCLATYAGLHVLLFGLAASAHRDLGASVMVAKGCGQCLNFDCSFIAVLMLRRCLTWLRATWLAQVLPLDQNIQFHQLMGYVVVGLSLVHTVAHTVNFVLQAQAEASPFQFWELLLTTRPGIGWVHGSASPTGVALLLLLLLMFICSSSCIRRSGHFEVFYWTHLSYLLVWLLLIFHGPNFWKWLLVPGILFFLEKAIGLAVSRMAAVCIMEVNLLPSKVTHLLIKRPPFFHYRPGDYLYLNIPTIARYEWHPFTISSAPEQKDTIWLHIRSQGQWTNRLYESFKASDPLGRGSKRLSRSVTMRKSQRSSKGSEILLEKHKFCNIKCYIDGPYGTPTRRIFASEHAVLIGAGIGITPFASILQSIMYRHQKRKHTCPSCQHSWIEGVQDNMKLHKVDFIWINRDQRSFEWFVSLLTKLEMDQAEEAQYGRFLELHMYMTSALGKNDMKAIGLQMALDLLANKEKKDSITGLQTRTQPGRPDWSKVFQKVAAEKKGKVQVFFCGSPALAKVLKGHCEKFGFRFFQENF
Sequence of NADPH oxidase 4 (Homo sapiens) (Q9NPH5 whole entry, looked up): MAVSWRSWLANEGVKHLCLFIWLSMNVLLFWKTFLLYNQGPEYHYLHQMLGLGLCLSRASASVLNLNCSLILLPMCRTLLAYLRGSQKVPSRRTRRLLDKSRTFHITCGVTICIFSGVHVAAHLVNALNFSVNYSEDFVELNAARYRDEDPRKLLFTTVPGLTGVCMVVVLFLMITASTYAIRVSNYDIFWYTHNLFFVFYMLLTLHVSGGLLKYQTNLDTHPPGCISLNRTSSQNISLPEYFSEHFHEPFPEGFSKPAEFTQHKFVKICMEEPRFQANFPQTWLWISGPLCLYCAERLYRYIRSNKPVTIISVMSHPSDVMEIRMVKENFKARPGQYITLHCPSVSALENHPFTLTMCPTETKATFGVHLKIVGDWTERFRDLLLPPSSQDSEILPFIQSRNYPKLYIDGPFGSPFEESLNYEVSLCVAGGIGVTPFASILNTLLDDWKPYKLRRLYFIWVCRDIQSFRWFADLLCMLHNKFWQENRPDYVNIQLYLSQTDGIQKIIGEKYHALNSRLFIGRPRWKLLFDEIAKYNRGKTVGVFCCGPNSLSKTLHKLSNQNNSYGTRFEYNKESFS

SMILES | z-score [1] | composite z-score [2] | z-score [3] | z-score [4] | z-score [5] | z-score [6] | z-score [7] | z-score [8] | z-score [9] | z-score [10] | z-score [11] | z-score [12] | z-score [13] | z-score [14] | z-score [15] | z-score [16] | z-score [17] | z-score [18] | z-score [19] | z-score [20]
C[C@H]1C2=C3C(CC[C@H]4C(OCc5ccc(F)cc5C(F)(F)F)OC[C@](C)([C@@H]34)N(C(=O)OC(C)(C)C)C2)C(CO)C1CO (stereo not given in full) | -2.8 (inactive) | 0.687 | 1.94 (inactive) | 0.368 (inactive) | 2.1 (inactive) | 0.864 (inactive) | 0.118 | -0.678 (inactive) | -2.59 (inactive) | -1.97 | -1.49 | -0.723 | -0.907 | -3.22 | -4.68 | -0.987 | -1.13 (inactive) | -0.522 | 0.0495 | -0.629 (inactive)
COc1ccc(NN2C(C(O)c3ccco3)C=CC3C(=O)N(C4CCCCC4)C(=O)C32)cc1 (stereo not given) | -0.636 (inactive) | 0.364 | 2.54 (inactive) | 0.143 (inactive) | 0.546 (inactive) | 0.0933 (inactive) | -0.686 | -0.19 (inactive) | -0.842 (inactive) | -1.1 | -0.181 | -0.637 | 1.37 | 0.739 | -0.023 | 0.526 | -1.23 (inactive) | 0.23 | -1.23 | 0.405 (inactive)
COc1ccc([Si](C)(C)[C@H]2[C@H](CC(=O)N3Cc4ccccc4C[C@H]3CO)O[C@@]3(C(=O)N(Cc4cccc(N5CCCCC5=O)c4)c4ccccc43)[C@@H]2C)cc1 | -0.431 (inactive) | 0.0391 | 3.41 (inactive) | 0.966 (inactive) | 0.357 (inactive) | 0.549 (inactive) | 1.83 | -0.508 (inactive) | 0.916 (inactive) | -0.169 | -0.463 | 0.785 | -0.229 | -1.87 | -3.08 | -0.189 | -0.198 (inactive) | -1.07 | -1.46 | -0.646 (inactive)
O=C1NC(=O)C2C1C=CC(C(O)c1c(F)cccc1Cl)N2Nc1ccccn1 (stereo not given) | -0.805 (inactive) | 0.245 | -0.0298 (inactive) | 0.653 (inactive) | -0.254 (inactive) | 0.828 (inactive) | -1.1 | -1.84 (inactive) | -3 (inactive) | -2.23 | 0.0619 | -0.92 | 0.0038 | 0.312 | -0.825 | -1.05 | -0.957 (inactive) | -0.517 | 0.15 | -0.609 (inactive)
COc1ccc(C#Cc2ccc3c(c2)[C@]2(C(=O)N3)[C@H](C(=O)N3CCc4cc(OC)c(OC)cc4C3)[C@H]3C(=O)O[C@H](c4ccccc4)[C@H](c4ccccc4)N3[C@@H]2c2ccc(O)cc2)cc1 | -0.658 (inactive) | 0.0839 | 0.488 (inactive) | 0.216 (inactive) | -0.103 (inactive) | 0.296 (inactive) | -0.203 | 1.32 (inactive) | 0.574 (inactive) | -0.523 | -0.522 | -0.163 | 0.615 | -0.229 | -0.293 | -1.43 | 1.72 (inactive) | -0.356 | -1.09 | -0.297 (inactive)
